Screens deposited in PubChem by National Center for Advancing Translational Sciences (NCATS).
MmCpn inh = inhibitors of Methanococcus maripaludis chaperonin TRiC (MmCpn) | Potency, µM (titrated, usually from 76.9 µM), hits mostly inhibitors | purified Mm-Cpn ATPase, ADP Transcreener TR-FRET | 0.031% of 330,000 active; note: nearly all actives have a fitted effect of over 80% in size
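Quantitative HTS used 25 nM Mm-CPN and 10 uM ATP in magnesium/KCl Tris buffer, pH 7.4, with 1 mM DTT. Hydrolysis ran 30 min at 37°C; ADP was read by HTRF.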
CCT modulator = cytosolic chaperonin activity modulation; purified chaperonin ATPase assay, HTRF ADP detection, 30 min; AID 651819; activity change, % (test concentration not listed), hits read low; 0.3% of 360,000 active; in the data active = activity change below about -30%
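TRiC (40 or 20 nM final, by batch activity) in 30 mM Tris pH 7.4, 100 mM KCl, 5 mM MgCl2, 1 mM DTT was treated with compound at 76 uM single dose, then 10 uM ATP, 30 min at 37 °C. ADP was read by HTRF Transcreener.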
VDR inhibitor = blocks the human vitamin D receptor | P11473 | VDR-SRC2-3 peptide fluorescence polarization, 2 h | Potency, µM, usual class: inhibitors | 0.93% of 400,000 active | AID 504847
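VDR–SRC2-3 interaction, FP format. Cmpds 23 nl via pintool, brief spin, 2 h ambient incubation.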
PLK1 PBD block = blocks phosphopeptide binding to human PLK1 polo-box domain. P53350. Plk1 PBD binding of FITC phosphopeptide, fluorescence polarization. Potency, µM, usual class: inhibitors. 2.8% of 360,000 active; note: series mostly up to about 57 µM; nearly all actives have a fitted effect of over 65% in size
Target sequence (P53350 whole entry, looked up, the tested form may be a part): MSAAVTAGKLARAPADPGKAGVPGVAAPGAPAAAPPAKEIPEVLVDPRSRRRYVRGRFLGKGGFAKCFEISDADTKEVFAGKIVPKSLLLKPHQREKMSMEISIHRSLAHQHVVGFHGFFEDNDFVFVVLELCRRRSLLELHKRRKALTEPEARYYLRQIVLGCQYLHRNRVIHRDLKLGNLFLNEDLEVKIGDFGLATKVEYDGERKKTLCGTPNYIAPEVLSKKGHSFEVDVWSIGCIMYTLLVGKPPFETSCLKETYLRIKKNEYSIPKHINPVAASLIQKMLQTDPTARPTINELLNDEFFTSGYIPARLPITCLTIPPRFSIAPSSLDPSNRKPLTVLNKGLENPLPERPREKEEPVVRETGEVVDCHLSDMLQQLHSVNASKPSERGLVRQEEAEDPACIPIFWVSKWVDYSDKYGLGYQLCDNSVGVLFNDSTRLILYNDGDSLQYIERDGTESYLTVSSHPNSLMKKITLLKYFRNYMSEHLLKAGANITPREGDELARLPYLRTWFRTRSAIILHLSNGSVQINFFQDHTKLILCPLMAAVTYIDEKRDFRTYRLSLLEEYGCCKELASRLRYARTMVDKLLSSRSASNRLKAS
Sfp PPTase inh = inhibitors of Bacillus subtilis Sfp phosphopantetheinyl transferase | Biochemical Sfp PPTase activity, qHTS | Potency, µM, usual class: inhibitors | 3.5% of 310,000 active | Q9F4F7;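 note: the enzyme is Sfp with the accession as filed and its product quenches rhodamine fluorescence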
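Compounds were incubated with enzyme (final 15 nM) for 15 min at room temperature before substrate addition started the reaction. Fluorescence at 525 nm excitation, 598 nm emission was recorded immediately and after 30 minutes.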
G9a block = inhibitors of human histone lysine methyltransferase G9a | G9a H3K9 monomethylation, AlphaScreen, 2 h | Potency, µM (doses to about 102 µM), hits mostly inhibitors | 8.8% of 350,000 active; note: nearly all actives have a fitted effect of over 75% in size
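Compounds were preincubated with 20 nM G9a for 15 min, after which biotinylated H3K9 peptide (500 nM) and SAM (20 uM) started a 2 h room-temperature reaction. Monomethylated product was quantified by antibody-based AlphaScreen chemiluminescence.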
Hits are given with their value; – = inactive; ? = inconclusive; · = no result shown; ! = not confirmed by another sample; [ ] = dose if it differs, or a comment. The list is not random: actives were taken first. Their share in the collection is about 10%. Unless noted, calls come from the whole dose curve; as a rule, active = well fitted curve in the direction sought with a large enough effect; inconclusive = small, poorly fitted or top-dose-only effect, or another doubt; inactive = no such curve, though single readings can be large; an effect the other way counts as inactive or inconclusive.

SMILES | MmCpn inh | CCT modulator | VDR inhibitor | PLK1 PBD block | Sfp PPTase inh | G9a block
O=C1c2ccccc2C(Nc2ccc3c(c2)OCO3)N1Cc1ccco1 (stereo not drawn) | – | – | – | – | – | 10µM
COc1cc(C(=O)OCn2nnc3ccccc3c2=O)cc(OC)c1OC | – | – | – | – | – | –[12.7 µM]
CO[C@H]1C[C@@H]2CC[C@@H](C)[C@@](O)(O2)C(=O)C(=O)N2CCCC[C@H]2C(=O)OC([C@H](C)C[C@@H]2CC[C@@H](O)[C@H](OC)C2)CC(=O)[C@H](C)/C=C(\C)[C@@H](O)[C@@H](OC)C(=O)[C@H](C)C[C@H](C)/C=C/C=C/C=C/1C (stereo partly drawn) | · | · | 44.7µM! | · | – | 25.1µM!
Cc1nnc(SCC(=O)NC2CCCC2)n1CCc1ccccc1 | – | – | – | – | – | –
Cc1ccc(C2C(C#N)=C(N)Oc3n[nH]c(-c4cccs4)c32)s1 (stereo not drawn) | – | – | – | ? | – | 50µM
CCN(CC)c1ccc(CN(C(=O)c2cccs2)C2CCS(=O)(=O)C2)cc1 (stereo not drawn) | – | – | – | – | – | 39.8µM
Cc1ccc2[nH]c(CSc3nnc(NC(=O)COc4ccc(F)cc4)s3)cc(=O)c2c1 | · | · | – | · | · | –
Cc1ccc2c(c1)sc1nc(=O)ccn12 | – | – | – | 15µM | – | –
Cc1cccc(CNc2nc(-c3ccc4c(c3)OCO4)nc3ccccc23)c1 | · | · | – | · | ? | –[0.501 µM]
CCOC(=O)n1c(=O)n(Cc2cccc(C)c2)c2ccccc21 | – | – | ? | 11.9µM | – | –
COc1ccc(Oc2ncc3nc(-c4ccc(F)cc4)c(=O)n(Cc4cccs4)c3n2)cc1 | · | · | – | · | – | –[0.501 µM]
O=C(CNCCc1ccc(F)cc1)Nc1cc(F)ccc1F | – | – | – | – | 63.1µM | ?
O=C(CN1CCN(c2ccc(F)cc2)CC1)N1CCC(Cc2ccccc2)CC1 | – | – | – | – | – | ?
O=C(CCc1ccccc1Cl)NC1CCCN(c2ccc(C(F)(F)F)cn2)C1 (stereo not drawn) | – | – | – | – | – | –
COC(=O)COc1ccc(C(C2C(=O)CC(C)(C)CC2=O)C2C(=O)CC(C)(C)CC2=O)cc1 | – | – | 50µM | ? | 56µM | 32µM
CC(C)N(Cc1ccccc1)c1ncnc2c1nnn2C | · | · | – | · | · | –
COc1cccc(CNC(=O)c2ccc3c(c2)nc2n3CCC(C)C2)c1 (stereo not drawn) | · | · | – | · | · | –
COc1ccc(-c2n[nH]c(=S)n2Cc2ccco2)cc1 | – | – | – | – | – | ?
CN(C)S(=O)(=O)N1C(=O)c2ccccc2C1=O | – | – | – | – | 12.6µM | –[2.33 µM]
Cn1c(=O)n(C)c2cc(NS(=O)(=O)c3ccc(Br)cc3)c(NCc3ccccc3)cc21 | · | · | – | · | · | ?
c1ccc(NNC2=NCCS2)cc1 | – | – | – | – | ? | 50µM
CNC(=O)C1CCC(Cn2c(=O)c3sccc3n(Cc3ccc(F)cc3)c2=O)CC1 (stereo not drawn) | · | · | – | · | · | –
Cc1cc2nnc(SCC(=O)Nc3cccc(S(=O)(=O)N4CCOCC4)c3)n2c2ccccc12 | – | – | – | – | – | 50µM
CC(NC(=O)Nc1ccc(O)cc1)(C(F)(F)F)C(F)(F)F | – | – | – | – | – | 11µM
C=Cc1ccc(CN2C(=O)N(c3ccc(CC)cc3)S(=O)(=O)c3ccccc32)cc1 | · | · | – | · | · | –
SMILES | MmCpn inh | CCT modulator | VDR inhibitor | PLK1 PBD block | Sfp PPTase inh | G9a block
Cc1ccc(CSCC(=O)N/N=C/c2ccc(OCC(=O)Nc3ccc(C)cc3)cc2)cc1 | – | – | – | – | – | 18µM
CCOc1cc(N2CCOCC2)c(OCC)cc1NC(=O)c1ccc(NC(C)=O)cc1 | – | – | – | – | – | –
COc1cc(/C=N/NC(=O)c2nnn(-c3nonc3N)c2C(C)C)ccc1O | – | – | – | – | – | –
CC(=O)C1=C(O)C(=O)N(Cc2ccccc2)C1c1ccc(Cl)cc1 (stereo not drawn) | – | – | – | – | – | –
CCn1ncc([C@@H]2C[C@H]3CN(Cc4cccc(Cl)c4)C(=O)[C@]34CCCN24)c1C | – | – | – | – | – | ?
COc1ccccc1-c1noc(-c2ccc(NC(C)C)c([N+](=O)[O-])c2)n1 | · | · | – | · | · | –
O=C(O)CSCC(=O)Nc1ccc(-c2nc3ccccc3s2)cc1 | – | – | ? | 9.5µM | ? | 45µM
CCOC(=O)c1noc2nc(C)n(CC(=O)NC(C)CC)c(=O)c12 (stereo not drawn) | · | · | – | · | · | –
CCN(CC(=O)Nc1ccc(NC(C)=O)cc1)CC(=O)Nc1ccc(Cl)c(Cl)c1 | – | – | – | – | 56.2µM | 31.6µM
O=C1CCC(=O)N1OCCCOc1ccc(Br)cc1Cl | – | – | – | – | – | –
CCC1(c2ccccc2)NC(=O)N(CC(=O)Nc2ccc(N3CCCC3)cc2C)C1=O (stereo not drawn) | – | – | – | – | · | 1.78µM
COc1ccc(NC(=O)N2CCN(c3nc(-c4cccc(OC)c4)cs3)CC2)cc1 | – | – | – | – | – | 12.6µM
O=c1[nH]c2c(cc1CNCCN1CCOCC1)c(-c1cccc(F)c1)nn2-c1ccccc1 | – | · | · | · | – | –
Cc1sc2nc3c(C(=O)N4CCCC4)cc(C(=O)c4ccccc4O)cn3c(=O)c2c1C | – | – | – | 24µM | 22µM | –
CCOc1ccccc1N1CC(C(=O)NCCc2ccc(S(N)(=O)=O)cc2)CC1=O (stereo not drawn) | – | – | – | – | – | –
O=C(NCCNC(=O)c1ccccc1Cl)c1ccco1 | – | – | – | ? | – | 50.1µM
CC(C)CSC1=NSC2=NC(=O)/C(=C\c3ccccc3)C(=N)N12 | – | – | – | 27µM | – | –
COc1cccc(C(=O)CSc2nccn2C)c1 | – | – | – | – | 56.2µM | 50.1µM
COc1cc(-c2noc(C)c2C#Cc2ccc(N)cc2)cc(OC)c1OC | – | – | – | – | – | ·
Cc1cc(C)n2nc(C(=O)OCC(=O)c3cc(C)n(C)c3C)nc2n1 | – | – | – | – | – | 44.7µM
CCc1ccc(NC(=O)c2ccc3c(=O)n4nc(Nc5ccccc5C)sc4nc3c2)cc1 | · | · | – | · | · | –
NC(=O)CSc1nnc(-c2ccccn2)n1Cc1ccco1 | – | – | – | – | – | –
CCOC(=O)c1cnc(SCC(=O)Nc2ccc(N3CCOCC3)cc2)nc1N | – | · | · | · | – | 25µM
Clc1ccccc1-c1nc(NCc2cccs2)c2ccccc2n1 | · | · | – | · | – | –[0.501 µM]
Clc1ccc(OCCn2cnc(Cl)c2Cl)cc1 | – | – | – | – | – | 50.1µM
SMILES | MmCpn inh | CCT modulator | VDR inhibitor | PLK1 PBD block | Sfp PPTase inh | G9a block
COc1ccc(C)cc1Nc1nc2c(S(=O)(=O)c3cccc(Cl)c3)nnn2c2ccsc12 | · | · | – | · | · | –
CC1(C)CC(=O)C(C(c2cccnc2)C2C(=O)CC(C)(C)CC2=O)C(=O)C1 | – | – | – | – | – | 50µM
COc1ccc(-c2sc(Nc3ccccc3)n[n+]2C)c(C)c1C | – | – | – | – | – | ·
Cc1ccc(S(=O)(=O)/C=C\C#N)cc1 | · | · | 2.82µM | · | 44.7µM | ·
COc1ccc(CNc2cc(-c3ccoc3)ncn2)c(OC)c1 | · | · | 11.2µM | · | 44.7µM | –[0.501 µM]
CCCCC1=CC2=C(c3ccco3)C(=O)C(C)(OC(=O)c3ccc(OC)cc3)C(=O)C2=CN1CCCCO (stereo not drawn) | – | – | – | – | ? | –[12.7 µM]
